Shiga inhibitor: A qHTS for Small Molecule Inhibitors of Shiga Toxin; AID 2315, 2010; Vero cells, Shiga toxin protein synthesis inhibition reporter; inhibition, % at 38.7 µM; 290,000 compounds, 9.2% hits; in the data active means inhibition mostly above about 28%, no sharp cut-off; inactive means mostly below about 43%; further: 0% is about no effect
Pf growth 48h: Primary qHTS for delayed death inhibitors of the malarial parasite plastid, 48 hour incubation; P. falciparum luciferase growth in erythrocytes, 48 h; Potency, µM (series often up to 28.7 µM), without a hit: at the highest dose activity change, negative = inhibition, usual class: inhibitors; 310,000 compounds, 5.9% hits; further: potency means the concentration at half of the fitted maximal effect; on the % scale 0 is the no-effect control and ±100 the full control effect
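In quantitative HTS format, infected erythrocytes bearing luciferase-reporter parasites were treated for a single generation at 37 C. Luminescence after adding detection reagent served as the growth measure.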
Pf growth 96h: Primary qHTS for delayed death inhibitors of the malarial parasite plastid, 96 hour incubation; P. falciparum luciferase reporter growth, 96 h; Potency, µM (top dose mostly 28.7 µM), for the others: at the top dose activity change, negative = inhibition, actives largely listed as inhibitors; 320,000 compounds, 6.9% hits; further: potency means the concentration at half of the fitted maximal effect; on the % scale 0 is the no-effect control and ±100 the full control effect
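Readout is luminescence from an integrated firefly luciferase in P. falciparum. Red cells, 2% hematocrit and 0.05% parasitemia final, were cultured with compound through two parasite generations (96 hours) at 37 C, 5% CO2.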
HCMV antiviral: qHTS Assay for inhibitors of the human cytomegalovirus (HCMV) | HFF cells, HCMV-luciferase reporter, 72 h; stronger effect = lower value | activity change, negative = inhibition, % at 57.5 µM | 410,000 compounds, 4.5% hits | AID 1259415, 2018; in the data active means activity change below about -60%; inconclusive means no clear call, values can overlap the other calls; inactive means above about -39%; further: on the % scale 0 is the no-effect control and ±100 the full control effect
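Two compound doses tested in HFFs infected with HCMV-luciferase, MOI 1 PFU/cell, 72 h at 37C. Lysate luminescence read with OneGlo; data normalized against buffer-only and 10uM Salinomycin inhibitor controls.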
HCV inh: qHTS Assay for Inhibitors of Hepatitis C Virus (HCV) | Potency, µM (titrated, usually from 41.8 µM), for the others: at the highest dose activity change, negative = inhibition, most hits filed as inhibitors | 340,000 compounds, 3.4% hits | Huh7.5.1 HCVcc-Cre infection, luciferase reporter, 44 h | AID 651820, 2012; further: potency means the concentration at half of the fitted maximal effect; on the % scale 0 is the no-effect control and ±100 the full control effect
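Luciferase read-out (15 sec integration) after a 15 min room-temperature substrate step quantifies HCVcc-Cre infection. Cells, 1,000 per well, had compound added 4 h post-plating, then virus at ~0.5 moi, and were cultured 44 h.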
Cycloheximide cs: Cycloheximide Counterscreen for Small Molecule Inhibitors of Shiga Toxin; AID 2314, 2010; cell reporter, cycloheximide protein synthesis inhibition counterscreen; 300,000 compounds, 12% hits; max response, %; in the data active means max response mostly above about 13%, no sharp cut-off; inactive means mostly below about 14%; further: read at 38.3 µM for the half of the compounds with a filed dose; 0% is about no effect
* hit, by the source's call; ? = inconclusive; · = no result given; [ ] = another dose, or the depositor's remark. This is a sample that favours compounds with a hit; in the whole collection about 21% have one here. Unless noted, the call rests on the fitted dose curve; in most records, active means well fitted inhibition curve with a large enough effect; inconclusive means small, poorly fitted or top-dose-only effect, or another doubt; inactive means no such curve, though single readings can be large or run the other way.

SMILES	Shiga inhibitor	Pf growth 48h	Pf growth 96h	HCMV antiviral	HCV inh	Cycloheximide cs
Cc1ccc(C)c(NC(=O)CCCn2nc(C)c3sc4ccccc4c3c2=O)c1	·	·	·	20	·	·
COCCn1c(=S)[nH]c2cc(C(=O)N3CCN(C4CCCCC4)CC3)ccc2c1=O	·	·	·	-10	·	·
CCn1c(SCC(=O)Nc2ccc(-c3nc4ccc(C)cc4s3)cc2)nnc1-c1ccccc1	59*	214%	13µM*	·	-10%[0.335 µM]	34*
COc1ccc(Nc2cc3[nH]c(-c4ccccc4)cc3cn2)cc1	·	·	·	1	·	·
Cc1ccc(N2C(=O)CS(=O)C(c3ccccc3)C2=O)cc1C (configuration not stated)	65*	?	-11%	?	?	28*
CC1=CC(c2ccccc2)=Nc2ccc(C)cc2N1	43*	259%	427%	64	-3%	57*
COC(=O)c1ccccc1NC(=O)CSc1nnc(-c2cccnc2)o1	65	7%	-6%	-28	8%	21*
CNC(=O)C1CCC(Cn2c(=O)c3sccc3n(CC(=O)N3CCCC3)c2=O)CC1 (configuration not stated)	·	·	·	-12	·	·
O=C(Nc1cnn(Cc2ccc(Cl)cc2)c1)c1ccc([N+](=O)[O-])cc1	-13	?	?	-39	-3%	-2
Cc1cc(C)cc(-n2ccn(CC(=O)Nc3ccccc3C(F)(F)F)c(=O)c2=O)c1	·	·	·	-17	·	·
CC(=O)N1c2ccccc2CC1C(=O)N1CCN(c2cccc(Cl)c2)CC1 (configuration not stated)	·	·	·	-3	·	·
CC(CCc1ccccc1)NC(=O)CSc1ccccc1 (configuration not stated)	15	-19%	13µM*	-30	7%	12
CC(=O)c1cnc2nc(C(F)(F)F)nn2c1C	-12	0%	4%	13	-8%	-3
C(CCN1CCOCC1)CN1CCOCC1	·	·	·	62	·	·
CCOC(=O)c1c(C)[nH]c(C)c1S(=O)(=O)N1CCCC(C(=O)N2CCN(c3ccccc3F)CC2)C1 (configuration not stated)	·	·	·	9	·	·
COc1ccccc1NC(=S)NNC(=O)c1ccc(O)cc1	27	·	0.37µM*	86	-13%	24*
CC1(C)CC(=O)C(C=NCCN2CCNCC2)=C(O)C1	-12	-8%	-17%	-12	6%	-7
CCCCN(C(=O)CCOc1ccc(OCC)cc1)c1c(N)n(Cc2ccccc2)c(=O)[nH]c1=O	·	·	·	-19	·	·
O=C(NCCc1ccc(Cl)cc1)c1ccc2ccccc2n1	70*	24%	38%	40	3%	22*
Cc1ccc(C(=O)C2C(=O)C3CCC2C3)cc1 (configuration not stated)	·	·	·	-73*	·	·
CN(CCc1nc2ccc(Cl)cc2[nH]1)Cc1nc(CC2CC2)no1	-10	-3%	?	-9	-14%	-1
CCNc1nc(N)c(C(=O)c2ccc(Cl)s2)s1	130*	56%	?	-35	?	44*
NC(=O)c1cc2ccc(O)cc2oc1=Nc1ccccc1	50*	59%	21%	-82*	13%	63*
C/C(=N\NC(=O)c1nnn(-c2nonc2N)c1-c1ccc2c(c1)OCO2)c1ccc(F)cc1	-5	?	4.7µM*	0	9%	-3
Cc1ccc(-c2csc3nc4c5ccccc5c(NCCCN5CCOCC5)nn4c(=O)c23)cc1	2	?	49%[1.15 µM]	·	·	-3
COc1ccc(C(=O)NCc2nnc(SCC(=O)N3CCC(C)CC3)o2)cc1	-7	-11%	4%	?	-2%	1

High-throughput results deposited in PubChem BioAssay by National Center for Advancing Translational Sciences (NCATS).
